# How the values were obtained:
# Assay in all cases: yeast three-hybrid, YBZ-1, SC-Leu-His + 0.5 mM 3-AT, 4 days
# Settings in all cases: tags: N-Gal4 AD-HA kept; label: inside an RPR1-promoter hybrid RNA with tandem MS2 sites; ssRNA
# PUM1 PUF domain R3-EHG = PUM1 PUF domain R3-EHG (Homo sapiens, UniProt Q14671 828-1176, C935E;R936H;Q939G)
# How it was run: (§1)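 A centromeric plasmid in strain YBZ-1 co-expressed Pumilio-1 PUF domain libraries, randomized at the three base-contacting residues of each repeat, with matching RNA elements; the strain carries a LexA–MS2 coat fusion and a HIS3 reporter. After four days on SC-Leu (input) or SC-Leu-His + 0.5 mM 3-AT (selection), the repeat regions were PCR-amplified and Illumina-sequenced. The interaction score is the log change in variant frequency from input to selection, using log2 and a pseudocount of 1 where absent.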
# PUM1 PUF domain R3-RTV = PUM1 PUF domain R3-RTV (Homo sapiens, UniProt Q14671 828-1176, C935R;R936T;Q939V)
# How it was run: as §1
# PUM1 PUF domain R3-LWC = PUM1 PUF domain R3-LWC (Homo sapiens, UniProt Q14671 828-1176, C935L;R936W;Q939C)
# How it was run: as §1
# PUM1 PUF domain R2-LWQ = PUM1 PUF domain R2-LWQ (Homo sapiens, UniProt Q14671 828-1176, N899L;Y900W)
# How it was run: as §1
# PUM1 PUF domain R2-DRQ = PUM1 PUF domain R2-DRQ (Homo sapiens, UniProt Q14671 828-1176, N899D;Y900R)
# How it was run: as §1
# PUM1 PUF domain R5-GRV = PUM1 PUF domain R5-GRV (Homo sapiens, UniProt Q14671 828-1176, C1007G;Q1011V)
# How it was run: as §1
# PUM1 PUF domain R5-HLE = PUM1 PUF domain R5-HLE (Homo sapiens, UniProt Q14671 828-1176, C1007H;R1008L;Q1011E)
# How it was run: as §1
# PUM1 PUF domain R4-WHG = PUM1 PUF domain R4-WHG (Homo sapiens, UniProt Q14671 828-1176, N971W;Q975G)
# How it was run: as §1
# PUM1 PUF domain R4-DWG = PUM1 PUF domain R4-DWG (Homo sapiens, UniProt Q14671 828-1176, N971D;H972W;Q975G)
# How it was run: as §1
# PUM1 PUF domain R4-HWP = PUM1 PUF domain R4-HWP (Homo sapiens, UniProt Q14671 828-1176, N971H;H972W;Q975P)
# How it was run: as §1
# PUM1 PUF domain R4-GPT = PUM1 PUF domain R4-GPT (Homo sapiens, UniProt Q14671 828-1176, N971G;H972P;Q975T)
# How it was run: as §1
# PUM1 PUF domain R3-YYS = PUM1 PUF domain R3-YYS (Homo sapiens, UniProt Q14671 828-1176, C935Y;R936Y;Q939S)
# How it was run: as §1
# PUM1 PUF domain R3-GPE = PUM1 PUF domain R3-GPE (Homo sapiens, UniProt Q14671 828-1176, C935G;R936P;Q939E)
# How it was run: as §1
# PUM1 PUF domain R1-RYQ = PUM1 PUF domain R1-RYQ (Homo sapiens, UniProt Q14671 828-1176, S863R;R864Y)
# How it was run: as §1
# PUM1 PUF domain R1-KPL = PUM1 PUF domain R1-KPL (Homo sapiens, UniProt Q14671 828-1176, S863K;R864P;Q867L)
# How it was run: as §1
# PUM1 PUF domain R1-RPC = PUM1 PUF domain R1-RPC (Homo sapiens, UniProt Q14671 828-1176, S863R;R864P;Q867C)
# How it was run: as §1
# PUM1 PUF domain R7-VVK = PUM1 PUF domain R7-VVK (Homo sapiens, UniProt Q14671 828-1176, S1079V;N1080V;E1083K)
# How it was run: as §1
# PUM1 PUF domain R5-LNA = PUM1 PUF domain R5-LNA (Homo sapiens, UniProt Q14671 828-1176, C1007L;R1008N;Q1011A)
# How it was run: as §1
# PUM1 PUF domain R6-YWL = biological target: T1, PUM1 PUF domain R6-YWL (Homo sapiens, UniProt Q14671 828-1176, N1043Y;Y1044W;Q1047L)
# T1 sequence: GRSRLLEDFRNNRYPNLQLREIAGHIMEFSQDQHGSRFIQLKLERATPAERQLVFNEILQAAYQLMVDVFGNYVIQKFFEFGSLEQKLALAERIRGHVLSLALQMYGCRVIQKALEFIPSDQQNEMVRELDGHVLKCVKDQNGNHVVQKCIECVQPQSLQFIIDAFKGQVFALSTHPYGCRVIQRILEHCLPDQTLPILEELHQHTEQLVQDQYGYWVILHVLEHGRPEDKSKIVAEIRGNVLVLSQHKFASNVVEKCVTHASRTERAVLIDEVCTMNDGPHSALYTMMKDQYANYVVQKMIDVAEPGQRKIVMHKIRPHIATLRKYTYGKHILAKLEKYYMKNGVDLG
# How it was run: as §1
# PUM1 PUF domain R1-SKR = PUM1 PUF domain R1-SKR (Homo sapiens, UniProt Q14671 828-1176, R864K;Q867R)
# How it was run: as §1
sequence,measurement,setting,value
GGCUAGAACUAGUGGAUCCCCCGGCGCCCGGCGGCUCGAGCCCGGGUAAGUGUAAUUAGUCUGCAUGCCGCCGGGCGCCAUGCCUGCAGGUCGACUCUAGAAAACAUG,binding signal,PUM1 PUF domain R3-EHG,5.05 log2 enrichment (interaction score)
same,binding signal,PUM1 PUF domain R3-RTV,2.72 log2 enrichment (interaction score)
same,binding signal,PUM1 PUF domain R3-LWC,2.16 log2 enrichment (interaction score)
GGCUAGAACUAGUGGAUCCCCCGGCGCCCGGCGGCUCGAGCCCGGGUAAGUGUAAAAAGUCUGCAUGCCGCCGGGCGCCAUGCCUGCAGGUCGACUCUAGAAAACAUG,binding signal,PUM1 PUF domain R2-LWQ,8.53 log2 enrichment (interaction score)
same,binding signal,PUM1 PUF domain R2-DRQ,2.96 log2 enrichment (interaction score)
GGCUAGAACUAGUGGAUCCCCCGGCGCCCGGCGGCUCGAGCCCGGGUAAGUGUGAAUAGUCUGCAUGCCGCCGGGCGCCAUGCCUGCAGGUCGACUCUAGAAAACAUG,binding signal,PUM1 PUF domain R5-GRV,2.53 log2 enrichment (interaction score)
GGCUAGAACUAGUGGAUCCCCCGGCGCCCGGCGGCUCGAGCCCGGGUAAGUGUCAAUAGUCUGCAUGCCGCCGGGCGCCAUGCCUGCAGGUCGACUCUAGAAAACAUG,binding signal,PUM1 PUF domain R5-HLE,0.68 log2 enrichment (interaction score)
GGCUAGAACUAGUGGAUCCCCCGGCGCCCGGCGGCUCGAGCCCGGGUAAGUGUAUAUAGUCUGCAUGCCGCCGGGCGCCAUGCCUGCAGGUCGACUCUAGAAAACAUG,binding signal,PUM1 PUF domain R4-WHG,3.79 log2 enrichment (interaction score)
same,binding signal,PUM1 PUF domain R4-DWG,4.56 log2 enrichment (interaction score)
same,binding signal,PUM1 PUF domain R4-HWP,4.4 log2 enrichment (interaction score)
same,binding signal,PUM1 PUF domain R4-GPT,2.14 log2 enrichment (interaction score)
GGCUAGAACUAGUGGAUCCCCCGGCGCCCGGCGGCUCGAGCCCGGGUAAGUGUAAGUAGUCUGCAUGCCGCCGGGCGCCAUGCCUGCAGGUCGACUCUAGAAAACAUG,binding signal,PUM1 PUF domain R3-EHG,4.29 log2 enrichment (interaction score)
same,binding signal,PUM1 PUF domain R3-YYS,6.91 log2 enrichment (interaction score)
same,binding signal,PUM1 PUF domain R3-LWC,3.65 log2 enrichment (interaction score)
same,binding signal,PUM1 PUF domain R3-GPE,5.98 log2 enrichment (interaction score)
GGCUAGAACUAGUGGAUCCCCCGGCGCCCGGCGGCUCGAGCCCGGGUAAGUGUAAAUUGUCUGCAUGCCGCCGGGCGCCAUGCCUGCAGGUCGACUCUAGAAAACAUG,binding signal,PUM1 PUF domain R1-RYQ,4.14 log2 enrichment (interaction score)
same,binding signal,PUM1 PUF domain R1-KPL,3.37 log2 enrichment (interaction score)
same,binding signal,PUM1 PUF domain R1-RPC,1.56 log2 enrichment (interaction score)
GGCUAGAACUAGUGGAUCCCCCGGCGCCCGGCGGCUCGAGCCCGGGUAAGUUUAAAUAGUCUGCAUGCCGCCGGGCGCCAUGCCUGCAGGUCGACUCUAGAAAACAUG,binding signal,PUM1 PUF domain R7-VVK,3.27 log2 enrichment (interaction score)
GGCUAGAACUAGUGGAUCCCCCGGCGCCCGGCGGCUCGAGCCCGGGUAAGUGUACAUAGUCUGCAUGCCGCCGGGCGCCAUGCCUGCAGGUCGACUCUAGAAAACAUG,binding signal,PUM1 PUF domain R4-DWG,2.61 log2 enrichment (interaction score)
GGCUAGAACUAGUGGAUCCCCCGGCGCCCGGCGGCUCGAGCCCGGGUAAGUGUUAAUAGUCUGCAUGCCGCCGGGCGCCAUGCCUGCAGGUCGACUCUAGAAAACAUG,binding signal,PUM1 PUF domain R5-LNA,4.02 log2 enrichment (interaction score)
same,binding signal,PUM1 PUF domain R5-GRV,3.07 log2 enrichment (interaction score)
same,binding signal,PUM1 PUF domain R5-HLE,2.54 log2 enrichment (interaction score)
GGCUAGAACUAGUGGAUCCCCCGGCGCCCGGCGGCUCGAGCCCGGGUAAGUGAAAAUAGUCUGCAUGCCGCCGGGCGCCAUGCCUGCAGGUCGACUCUAGAAAACAUG,binding signal,PUM1 PUF domain R6-YWL,7.77 log2 enrichment (interaction score)
GGCUAGAACUAGUGGAUCCCCCGGCGCCCGGCGGCUCGAGCCCGGGUAAGUGUAAAUCGUCUGCAUGCCGCCGGGCGCCAUGCCUGCAGGUCGACUCUAGAAAACAUG,binding signal,PUM1 PUF domain R1-SKR,3.09 log2 enrichment (interaction score)
same,binding signal,PUM1 PUF domain R1-RYQ,5.27 log2 enrichment (interaction score)
same,binding signal,PUM1 PUF domain R1-KPL,2.58 log2 enrichment (interaction score)
same,binding signal,PUM1 PUF domain R1-RPC,2.57 log2 enrichment (interaction score)
GGCUAGAACUAGUGGAUCCCCCGGCGCCCGGCGGCUCGAGCCCGGGUAAGUGUAAAUAGUCUGCAUGCCGCCGGGCGCCAUGCCUGCAGGUCGACUCUAGAAAACAUG,binding signal,PUM1 PUF domain R2-LWQ,1.66 log2 enrichment (interaction score)
same,binding signal,PUM1 PUF domain R3-EHG,2.53 log2 enrichment (interaction score)
same,binding signal,PUM1 PUF domain R1-RYQ,2.21 log2 enrichment (interaction score)
same,binding signal,PUM1 PUF domain R4-DWG,5.39 log2 enrichment (interaction score)
same,binding signal,PUM1 PUF domain R4-HWP,5.47 log2 enrichment (interaction score)
same,binding signal,PUM1 PUF domain R5-GRV,2.75 log2 enrichment (interaction score)
same,binding signal,PUM1 PUF domain R4-GPT,2.42 log2 enrichment (interaction score)
same,binding signal,PUM1 PUF domain R5-HLE,1.15 log2 enrichment (interaction score)

# — paper PMC8384837, “Expanding the binding specificity for RNA recognition by a PUF domain”
